Among all 5,500 compounds or so, about 2,000 (36%) were called active. Another 18% or so got no clear call; they are omitted. Cut-off read from the data, not from the text of the source: active = normalized growth mostly below about 0.91 (no sharp cut-off); inconclusive = no clear call, values can overlap the other calls; inactive = mostly above about 0.92. This is one part of the list.
Test: chemical genetic growth profiling, strain panel (AID 1159580);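 note: tested at 20 µM; growth read once vehicle control cultures reached saturation at 30 °C; 1 = growth at the plate median or of vehicle wells; lower values mean less growth of the strain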
Settings: growth OD
[1] = S. cerevisiae deletion strains, locus YDL101C, strain DUN1, active compounds read low
[2] = S. cerevisiae deletion strains, locus YHR030C, strain SLT2, active compounds read low
[3] = S. cerevisiae deletion strains, locus YAL013W, strain DEP1, active compounds read low
[4] = S. cerevisiae deletion strains, locus YBR229C, strain ROT2, active compounds read low
[5] = S. cerevisiae deletion strains, locus YDR150W, strain NUM1, active compounds read low
[6] = S. cerevisiae deletion strains, locus YEL061C, strain CIN8, active compounds read low
[7] = S. cerevisiae deletion strains, locus YGR078C, strain PAC10, active compounds read low
[8] = S. cerevisiae deletion strains, locus YHR087W, strain rtc3, active compounds read low
[9] = S. cerevisiae deletion strains, locus YJR043C, strain POL32, active compounds read low
[10] = S. cerevisiae deletion strains, locus YJR075W, strain HOC1, active compounds read low
[11] = S. cerevisiae deletion strains, locus YLR039C, strain RIC1, active compounds read low
[12] = S. cerevisiae deletion strains, locus YLR058C, strain SHM2 (second series), active compounds read low
[13] = S. cerevisiae deletion strains, locus YLR085C, strain ARP6, active compounds read low
[14] = S. cerevisiae deletion strains, locus YLR262C, strain YPT6, active compounds read low
[15] = S. cerevisiae deletion strains, locus YML094W, strain GIM5, active compounds read low
[16] = S. cerevisiae deletion strains, locus YMR219W, strain ESC1, active compounds read low
[17] = S. cerevisiae deletion strains, locus YMR263W, strain SAP30, active compounds read low
[18] = S. cerevisiae deletion strains, locus YMR307W, strain GAS1, active compounds read low
[19] = S. cerevisiae deletion strains, locus YNL153C, strain GIM3, active compounds read low
[20] = S. cerevisiae deletion strains, locus YNL298W, strain CLA4 (second series), active compounds read low
[21] = S. cerevisiae deletion strains, locus YNL322C, strain KRE1, active compounds read low
[22] = S. cerevisiae deletion strains, locus YNR030W, strain Alg12, active compounds read low
[23] = S. cerevisiae deletion strains, locus YPL055C, strain LGE1, active compounds read low
[24] = S. cerevisiae deletion strains, locus YPL241C, strain CIN2, active compounds read low
[25] = S. cerevisiae deletion strains, locus YPR135W, strain CTF4, active compounds read low

Measured: normalized growth

O=C(Nc1cc(C(F)(F)F)cc(C(F)(F)F)c1)C(Cl)(Cl)Cl
active: [2] 0.829 | S. cerevisiae deletion strains, locus YLR113W, strain HOG1, active compounds read low 0.853 | S. cerevisiae deletion strains, locus YPL256C, strain CLN2, active compounds read low 0.77
inactive: S. cerevisiae deletion strains, locus YAR019C, strain CDC15, active compounds read low 0.964 | S. cerevisiae deletion strains, locus YBL105C, strain PKC1, active compounds read low 0.958 | S. cerevisiae deletion strains, locus YBR135W, strain CKS1, active compounds read low 0.962 | S. cerevisiae deletion strains, locus YBR136W, strain MEC1, active compounds read low 0.965 | S. cerevisiae deletion strains, locus YBR160W, strain CDC28, active compounds read low 0.969 | S. cerevisiae deletion strains, locus YDL017W, strain CDC7, active compounds read low 0.959 | S. cerevisiae deletion strains, locus YDL028C, strain MPS1, active compounds read low 0.966 | [1] 0.97 | S. cerevisiae deletion strains, locus YDL108W, strain KIN28, active compounds read low 0.957 | S. cerevisiae deletion strains, locus YDL132W, strain cdc53, active compounds read low 0.955 | S. cerevisiae deletion strains, locus YDL214C, strain PRR2, active compounds read low 0.919 | S. cerevisiae deletion strains, locus YDR052C, strain DBF4, active compounds read low 0.964 | S. cerevisiae deletion strains, locus YDR054C, strain cdc34, active compounds read low 0.948 | S. cerevisiae deletion strains, locus YDR226W, strain ADK1, active compounds read low 0.959 | S. cerevisiae deletion strains, locus YDR477W, strain SNF1, active compounds read low 0.921 | S. cerevisiae deletion strains, locus YER123W, strain YCK3, active compounds read low 0.878 | S. cerevisiae deletion strains, locus YER133W, strain GLC7, active compounds read low 0.918 | S. cerevisiae deletion strains, locus YFL009W, strain cdc4, active compounds read low 0.951 | S. cerevisiae deletion strains, locus YFL029C, strain CAK1, active compounds read low 0.962 | S. cerevisiae deletion strains, locus YFR003C, strain YPI1, active compounds read low 0.955 | S. cerevisiae deletion strains, locus YFR019W, strain FAB1, active compounds read low 0.957 | S. cerevisiae deletion strains, locus YFR028C, strain CDC14, active compounds read low 0.962 | S. cerevisiae deletion strains, locus YGR040W, strain KSS1, active compounds read low 0.929 | S. cerevisiae deletion strains, locus YGR052W, strain FMP48, active compounds read low 0.911 | S. cerevisiae deletion strains, locus YGR092W, strain DBF2, active compounds read low 0.879 | S. cerevisiae deletion strains, locus YHR079C, strain IRE1, active compounds read low 0.843 | S. cerevisiae deletion strains, locus YHR082C, strain KSP1, active compounds read low 0.932 | S. cerevisiae deletion strains, locus YHR205W, strain SCH9, active compounds read low 0.815 | S. cerevisiae deletion strains, locus YIL147C, strain SLN1, active compounds read low 0.96 | S. cerevisiae deletion strains, locus YJL095W, strain BCK1, active compounds read low 0.828 | S. cerevisiae deletion strains, locus YJL128C, strain PBS2, active compounds read low 0.883 | S. cerevisiae deletion strains, locus YJL157C, strain FAR1, active compounds read low 0.932 | S. cerevisiae deletion strains, locus YJR016C, strain ILV3, active compounds read low 0.956 | S. cerevisiae deletion strains, locus YJR066W, strain TOR1 (second series), active compounds read low 0.947 | S. cerevisiae deletion strains, locus YJR066W, strain TOR1, active compounds read low 0.955 | S. cerevisiae deletion strains, locus YKL048C, strain ELM1, active compounds read low 0.931 | S. cerevisiae deletion strains, locus YKL067W, strain YNK1, active compounds read low 0.932 | S. cerevisiae deletion strains, locus YKL101W, strain HSL1, active compounds read low 0.918 | S. cerevisiae deletion strains, locus YKL193C, strain SDS22, active compounds read low 0.95 | S. cerevisiae deletion strains, locus YKL203C, strain TOR2, active compounds read low 0.969 | S. cerevisiae deletion strains, locus YLR133W, strain CKI1, active compounds read low 0.934 | S. cerevisiae deletion strains, locus YLR403W, strain SFP1, active compounds read low 0.916 | S. cerevisiae deletion strains, locus YML070W, strain DAK1, active compounds read low 0.891 | S. cerevisiae deletion strains, locus YMR001C, strain CDC5, active compounds read low 0.963 | S. cerevisiae deletion strains, locus YMR205C, strain PFK2 (second series), active compounds read low 0.926 | S. cerevisiae deletion strains, locus YMR277W, strain FCP1, active compounds read low 0.956 | S. cerevisiae deletion strains, locus YNL006W, strain LST8, active compounds read low 0.974 | S. cerevisiae deletion strains, locus YNL020C, strain ARK1, active compounds read low 0.92 | S. cerevisiae deletion strains, locus YNL161W, strain CBK1, active compounds read low 0.957 | S. cerevisiae deletion strains, locus YNL183C, strain NPR1, active compounds read low 0.913 | S. cerevisiae deletion strains, locus YNL207W, strain RIO2, active compounds read low 0.955 | S. cerevisiae deletion strains, locus YNL222W, strain SSU72, active compounds read low 0.967 | S. cerevisiae deletion strains, locus YNL307C, strain MCK1 (second series), active compounds read low 0.869 | S. cerevisiae deletion strains, locus YOL078W, strain AVO1, active compounds read low 0.961 | S. cerevisiae deletion strains, locus YOL136C, strain PFK27, active compounds read low 0.89 | S. cerevisiae deletion strains, locus YOR061W, strain CKA2, active compounds read low 0.96 | S. cerevisiae deletion strains, locus YOR119C, strain RIO1, active compounds read low 1 | S. cerevisiae deletion strains, locus YOR231W, strain MKK1, active compounds read low 0.896 | S. cerevisiae deletion strains, locus YOR329C, strain SCD5, active compounds read low 0.959 | S. cerevisiae deletion strains, locus YPL031C, strain PHO85, active compounds read low 0.904 | S. cerevisiae deletion strains, locus YPL153C, strain RAD53, active compounds read low 0.889 | S. cerevisiae deletion strains, locus YPL204W, strain HRR25, active compounds read low 0.879 | S. cerevisiae deletion strains, locus YPL209C, strain IPL1, active compounds read low 0.964 | S. cerevisiae deletion strains, locus YPR025C, strain CCL1, active compounds read low 0.969 | S. cerevisiae deletion strains, locus YPR106W, strain ISR1, active compounds read low 0.958 | S. cerevisiae deletion strains, locus YPR111W, strain DBF20, active compounds read low 0.941 | S. cerevisiae deletion strains, strain NNK1, active compounds read low 0.96 | S. cerevisiae deletion strains, strain TSCII, active compounds read low 0.957

CCc1cccc(C)c1NC(=O)CC(C)(C)CC(=O)O
inactive: [3] 0.988 | [4] 0.994 | [1] 1.02 | [5] 0.981 | [6] 0.992 | [7] 0.99 | S. cerevisiae deletion strains, locus YGR229C, strain SMI1, active compounds read low 0.992 | [2] 0.989 | [8] 1.01 | S. cerevisiae deletion strains, locus YJL187C, strain SWE1, active compounds read low 0.996 | [9] 0.995 | [10] 1.01 | S. cerevisiae deletion strains, locus YKL190W, strain CNB1, active compounds read low 0.987 | [11] 1.03 | [12] 0.996 | [13] 0.966 | [14] 1.02 | [15] 1.06 | [16] 0.996 | [17] 0.967 | [18] 0.983 | [19] 1.01 | [20] 1.01 | [21] 0.992 | [22] 1 | [23] 1.02 | [24] 1.01 | [25] 1.06

O=C(CN1CCOCC1)Nc1cc(C(F)(F)F)cc(C(F)(F)F)c1
inactive: [3] 0.999 | [4] 1.01 | S. cerevisiae deletion strains, locus YCL061C, strain MRC1, active compounds read low 1.01 | [1] 1 | S. cerevisiae deletion strains, locus YDL134C, strain PPH21, active compounds read low 0.995 | [5] 1 | [6] 1.01 | [7] 1.01 | [2] 1.02 | [8] 0.995 | [9] 0.974 | [10] 0.986 | [11] 1.06 | [12] 1 | [13] 0.988 | [14] 1.05 | [15] 0.996 | [16] 1.01 | [17] 0.986 | [18] 1.01 | S. cerevisiae deletion strains, locus YNL128W, strain TEP1, active compounds read low 0.993 | [19] 0.99 | [20] 0.992 | [21] 1 | [22] 0.994 | [23] 0.972 | [24] 1.07 | [25] 1.02 | S. cerevisiae strains, strain wild type, active compounds read low 0.999

Source: PubChem BioAssay AID1159580 (chemical genetic matrix, 2015)
